Screening results as filed in PubChem.
This is a sample that favours compounds with a hit; in the whole collection about 1.9% have one here.
IL-2 act = qHTS of IL-2 Activators. IL-2 activation reporter assay, cell-based qHTS; stimulated with anti-CD3/CD4/CD28 beads; in transgenic mouse T cells. activation, % (series mostly up to about 46 µM). 360,000 tested, 0.065% active. AID 652025, 2013; in the data active = activation above about 50%; inconclusive = mostly about 30% to 49%; also: 0% is about no effect
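Screening format: compound pinned onto unstimulated transgenic mouse T cells, 60 min incubation, then anti-CD3/anti-CD4/anti-CD28 bead stimulation for 18 hours at 37 degrees C, followed by EGFP and DsRed detection.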
Pin1 inh = qHTS Assay to Find Inhibitors of Pin1; Peptidyl-prolyl cis-trans isomerase NIMA-interacting 1 (Homo sapiens), Q13526; Pin1 FP peptide displacement, HiFluor488, 10 min; Potency, µM (highest dose often 115 µM), for the others: top-dose activity, negative = inhibition, usual class: inhibitors; 390,000 tested, 0.009% active; active = well fitted inhibition curve with a large enough effect in the polarisation, with a control signal flat, not every such curve was filed as active; inconclusive = small, poorly fitted or top-dose-only effect, or effect the other way, or a change in a side signal; inactive = no such curve, though single readings can be large or run the other way; the % refers to the polarisation; also: potency is read from the fitted curve at half-maximal effect; % is scaled to controls: 0 for no effect and ±100 for the full control effect
Target sequence (Q13526 whole entry, looked up): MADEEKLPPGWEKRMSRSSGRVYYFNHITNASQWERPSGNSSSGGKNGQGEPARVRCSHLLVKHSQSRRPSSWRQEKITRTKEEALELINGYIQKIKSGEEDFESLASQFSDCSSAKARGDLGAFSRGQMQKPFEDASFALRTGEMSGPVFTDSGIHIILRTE
a7 integrin act = qHTS for Activators of Integrin-Mediated Alleviation for Muscular Dystrophy; 350,000 tested, 0.064% active; alpha7betagal myoblasts, beta-gal FDG fluorescence, 48 h; Potency, µM (titrated, usually from 38.3 µM), for inactives: at the highest dose activation, usual class: activators;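 also: potency is read from the fitted curve at half-maximal effect; 100% = response of the positive control SU9516; nearly all actives have a fitted effect of over 60% in size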
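Alpha7betagal+/- myoblasts (passage 13) were plated 16-24 hr, then exposed to compounds (1:260 dilution of DMSO stock) for 48 hours at 37C. After MPER lysis, β-galactosidase reporter activity was read as FDG fluorescence (ex 480/em 540) after 30 minutes.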
ClpP mod = qHTS Assay for Activators of ClpP; 340,000 tested, 1.9% active; ATP-dependent Clp protease proteolytic subunit (Bacillus subtilis (strain 168)), P80244; Potency, µM (top dose mostly 57.5 µM), without a hit: at the top dose activity change, negative = active; purified B. subtilis ClpP, FRET peptide cleavage, 20 min; active = well fitted falling curve with a large enough effect; inconclusive = small, poorly fitted or top-dose-only effect; inactive = no such curve, though single readings can be large or run the other way; also: potency is read from the fitted curve at half-maximal effect; the source files actives as falling curves though it sought activators and does not explain the sign; nearly all actives have a fitted effect of over 65% in size
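FRET quenching reversal measured ClpP activation: 10 microg/mL B. subtilis ClpP at pH 8 with the FRET-FV decapeptide, read at 430 nm after 320 nm excitation. The 20-min minus 0-min signal was scaled between DMSO/no-enzyme wells and ADEP (5.8 microM final).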
USP2a inh = qHTS Assay for Inhibitors of Ubiquitin-specific Protease USP2a Using CHOP2 as the Reporter; 330,000 tested, 0.01% active; Ubiquitin carboxyl-terminal hydrolase 2 (Homo sapiens), O75604; Potency, µM (highest dose often 38.3 µM), for inactives: top-dose activity change, negative = inhibition, most hits filed as inhibitors; AID 463254, 2010; USP2 core, Ub-CHOP2 coupled fluorogenic reporter, 485/531;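 also: potency is read from the fitted curve at half-maximal effect; plate controls were DMSO wells for no effect and full inhibition by NEM control for full effect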
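Cell-free coupled assay: 10nM USP2 core preincubated 30min RT with compound in Tris-HCl pH 8.0/CaCl2/CHAPS buffer, then 25nM Ub-CHOP2 and 25nM reporter substrate; fluorescence (Ex 485/Em 531) read after 60min RT, normalized to NEM inhibition, concentration-response curves fitted.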
PKM2 activator = qHTS Assay for Activators of Human Muscle isoform 2 Pyruvate Kinase. purified PKM2, Kinase-Glo ATP luminescence, activation; response scale: 0% is enzyme alone, no compound. Potency, µM (doses to about 57.5 µM), inactives show at the top dose activation, hits mostly activators. 260,000 tested, 0.34% active. AID 1631, 2009; also: potency is read from the fitted curve at half-maximal effect; % is scaled to controls: 0 for no effect and ±100 for the full control effect; nearly all actives have a fitted effect of over 55% in size
Target sequence (P14618 whole entry, looked up, canonical isoform): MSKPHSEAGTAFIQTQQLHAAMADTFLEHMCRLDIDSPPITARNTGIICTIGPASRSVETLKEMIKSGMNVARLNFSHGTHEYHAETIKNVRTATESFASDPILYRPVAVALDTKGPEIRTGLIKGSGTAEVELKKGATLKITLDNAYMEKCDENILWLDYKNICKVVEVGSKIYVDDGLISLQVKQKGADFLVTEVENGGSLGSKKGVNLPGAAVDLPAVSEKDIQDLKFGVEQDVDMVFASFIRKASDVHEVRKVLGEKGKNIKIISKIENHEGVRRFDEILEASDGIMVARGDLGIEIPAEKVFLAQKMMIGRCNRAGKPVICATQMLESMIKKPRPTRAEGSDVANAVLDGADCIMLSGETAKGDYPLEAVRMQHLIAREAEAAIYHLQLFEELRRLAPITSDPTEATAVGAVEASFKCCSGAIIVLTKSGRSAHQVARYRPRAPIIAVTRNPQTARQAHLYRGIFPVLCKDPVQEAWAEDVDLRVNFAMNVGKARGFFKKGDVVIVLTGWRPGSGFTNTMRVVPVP
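Purified hPK-M2 (>95%) run at intermediate activity with 0.1 mM ADP and 0.5 mM PEP in 50 mM imidazole pH 7.2, KCl, MgCl2; 1 h room temperature. ATP formed read by Kinase-Glo luminescence; normalized to uninhibited and no-enzyme controls.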
Numbers without * were called inactive; ? = inconclusive; · = no result given; [ ] = another dose, or the depositor's remark. Unless noted, calls follow the shape of the dose curve; as a rule, active = well fitted curve in the direction sought with a large enough effect; inconclusive = small, poorly fitted or top-dose-only effect, or another doubt; inactive = no such curve, though single readings can be large; an effect the other way counts as inactive or inconclusive.

SMILES	IL-2 act	Pin1 inh	a7 integrin act	ClpP mod	USP2a inh	PKM2 activator
N#Cc1c(Nc2ccccc2)sc(C(=O)c2ccccc2)c1N	-1	15%	3%	-2%	3%	8%
O=C(COc1ccc(F)cc1)Nc1cc(S(=O)(=O)N2CCCCC2)ccc1N1CCCCC1	-5	30%	13%	16µM*	-8%	·
C[C@@H]1C(=O)N(S(=O)(=O)c2ccc([N+](=O)[O-])cc2)[C@H]1c1ccccc1	·	-14%	·	·	·	·
CC1(C)CC(=O)C2=C(C1)NC(SCC(=O)Nc1ccccc1)=C(C#N)C2c1ccco1 (stereo unspecified)	0	44%	0%	1%	-1%	7%
CCN(CC)CCNC(=O)c1ccccc1N	0	7%	18%	10µM*	1%	-2%
CC1(C)CC(=O)c2sc(NC(=O)CN3CCCCC3)nc2C1	0	-1%	2%	16µM*	0%	-3%
Nc1c(C(=O)NC2CC2)c2nc3ccccc3nc2n1-c1ccc2c(c1)OCO2	-2	-10%	5%	32µM*	0%	0%
O=C(C[n+]1cccc(I)c1)c1ccc(F)cc1	·	·	·	0%	·	·
CCCN1CCC(=O)N(C(CSc2ccc(C)cc2)CC(C)C)CC1 (stereo unspecified)	·	-2%	·	·	·	·
CCc1ccccc1NC(=O)CN1CCN(C(=O)C(C)NC(=O)c2ccc(Cl)cc2)CC1 (stereo unspecified)	-3	5%	12%	16µM*	3%	·
Cc1c(S(=O)(=O)N(C)C2CCCCC2)c(=O)n(C)c(=O)n1C	3	-12%	-1%	13µM*	-1%	·
Cc1nc([N+](=O)[O-])cn1CC(O)c1ccc2c(c1)OCO2 (stereo unspecified)	·	·	·	-1%	·	·
CCN(C1CCCCC1)S(=O)(=O)c1c(C)n(C)c(=O)n(C)c1=O	0	0%	16%	1%	1%	·
COc1ccc(-n2nc3cc(C)c(NC(=O)c4cccnc4)cc3n2)cc1	1	-1%	19%	25µM*	0%	-1%
Cc1cc(-c2csc(NC(=O)c3ccc(=O)[nH]c3)n2)c(C)n1Cc1ccco1	1	19%	?	·	-5%	10µM*
COc1ccccc1-c1nn2c(-c3ccccc3Cl)nnc2s1	·	·	·	·	-3%	1%
Cc1cc2c(s1)c1c(C)nn(Cc3ccc(F)cc3)c(=O)c1n2C	·	·	·	·	-3%	·
COc1ccc2c(c1)c1nnc(SC(C)C)nc1n2C	·	·	·	-1%	·	·
CCc1ccc2[nH]c(=O)c(CN(Cc3cccs3)Cc3nnnn3Cc3ccccc3)cc2c1	·	12%	·	?	·	·
O=C(O)c1cnn(-c2nc(-c3cccc(F)c3)cs2)c1C(F)(F)F	0	10%	-3%	·	2%	-10%
CCOc1ccccc1NC(=O)COc1coc(CN2CCc3ccccc3C2)cc1=O	1	4%	-7%	?	-2%	·
N#Cc1c(N)nc(SCC(=O)OCc2ccccc2)c(C#N)c1-c1ccco1	2	29%	5%	-30%	0%	4%
CCOc1ccc(CN2CCNC(=O)C2CC(=O)NCCN2CCOC2=O)cc1 (stereo unspecified)	0	3%	18%	28µM*	-1%	-1%
Cc1cc(Oc2nc3ccccn3c(=O)c2/C=C(\C#N)C(=O)NC2CCS(=O)(=O)C2)ccc1Cl (stereo unspecified)	0	0%	-1%	·	1%	2%
C/C(=N\NC(=O)c1ccc(O)cc1)c1ccc(NC(=O)Cc2ccccc2)cc1	-4	0%	-13%	-2%	3%	2%
SMILES	IL-2 act	Pin1 inh	a7 integrin act	ClpP mod	USP2a inh	PKM2 activator
Nc1c(C(=O)NC2CCCCC2)c2nc3ccccc3nc2n1/N=C/c1ccco1	·	·	·	·	0%	-4%
Cc1ccc(-c2nc3cc(C)ccc3o2)cc1	1	8%	-16%	32µM*	-1%	-14%
COc1ccc(C2C3=C(CCCC3=O)Nc3ccc4ncccc4c32)cc1OC (stereo unspecified)	-1	8%	-8%	6.3µM*	0%	15%
O=c1[nH]c(NCCCO)nc2c1C1(CCCC1)Cc1ccccc1-2	1	-10%	5%	14µM*	-3%	-1%
CC(C)CC1Nc2ccc(C(=O)NCCCOC(C)C)cc2NC1=O (stereo unspecified)	·	-10%	·	-10%	·	·
COc1cccc(C=Nc2ccccc2C(=O)Nc2nccs2)c1OC	0	-8%	1%	32µM*	-1%	-2%
O=C(O)/C=C/c1cc(F)c(S(=O)(=O)N2CCN(S(=O)(=O)c3ccc4c(c3)OCCO4)CC2)cc1F	·	3%	·	·	·	·
O=C(c1ccc(F)cc1)N1CCN(S(=O)(=O)c2ccc3c(c2)OCCO3)CC1	6	·	7%	-3%	·	·
COC(=O)Cn1ncc2c3ccccc3n(C)c2c1=O	1	-2%	6%	14µM*	0%	9%
CCOC(=O)C1(Cc2cccc(Cl)c2)CCCN(C(=O)c2cc(C)[nH]n2)C1 (stereo unspecified)	1	-2%	11%	28µM*	1%	-1%
COCc1nn2c(=O)cc(N3CCNCC3)nc2s1	·	0%	·	·	·	·
CCC1S/C(=N\S(=O)(=O)c2cccs2)N(C2CCCCC2)C1=O (stereo unspecified)	-1	-3%	-25%	28µM*	0%	-3%
CCCC(=O)N(C)c1ccc(/C=C2\C=Cc3ccccc32)cc1	·	·	·	-1%	·	·
Cc1ccccc1NS(=O)(=O)c1cc2c(cc1C)NC(=O)CO2	-1	1%	-14%	1%	1%	5.6µM*
CCCn1cnc2c(Sc3c([N+](=O)[O-])ncn3C)nc(N)nc21	-1	-3%	-6%	?	·	·
Nc1[nH]n2c(=O)c3c(nc2c1N=Nc1ccc(Cl)cc1)CCCC3	0	-2%	16%	-1%	5%	3%
CC(=O)Nc1ccc(/C=N/NC(=O)c2cc(-c3ccco3)nc3ccccc23)cc1	2	34%	13%	·	-1%	7%
CC(C)(C)c1ccc(OCC(=O)O/N=C(\N)c2ccncc2)cc1	-2	-1%	-18%	16µM*	·	·
Cn1nnnc1Sc1ncnc2scc(-c3ccc(C(=O)OC(C)(C)C)cc3)c12	·	-1%	·	·	·	·
O=C(O)C1CCCC1	·	·	·	-26%	·	·
